Laboratory results reported in PubChem BioAssay (Tox21).
Values without a mark were called inactive. Records with an inconclusive call do not appear. A call without a number means that no potency is given here. Calls of active or inactive are those of the source. Unless noted, the call rests on the fitted dose curve; in most records, active means well fitted curve in the direction sought with a large enough effect in the repeat runs; inconclusive means weak or mixed curves; inactive means no such curve, though single readings can be large; an effect the other way counts as inactive or inconclusive.

Key:
[1] = qHTS assay to identify small molecule HDAC inhibitors (AID 1259364); further: top concentration of the series differs between compounds; nearly all actives have a fitted effect of over 45% in size
Procedure, shortened: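 Luminescence read after 30 min room-temperature HDAC-Glo incubation measures cellular class I/II HDAC activity. Compounds were applied for 2 hr at 37 C to HCT-116 wild-type cells seeded the day before.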

[2] = qHTS assay to identify small molecule agonists of the sonic hedgehog signaling (Shh) pathway - cell viability counter screen (AID 1259366); further: nearly all actives have a fitted effect of over 50% in size; further: potency means the concentration at half of the fitted maximal effect
Procedure, shortened: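 Same-well cytotoxicity read. Gli1-Luc reporter 3T3 cells; compounds 24hr, 37C/5% CO2; CellTiter-Fluor fluorescence.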

[3] = qHTS assay to identify small molecule antagonists of the sonic hedgehog signaling (Shh) pathway - cell viability counter screen (AID 1259367); further: nearly all actives have a fitted effect of over 55% in size; further: potency means the concentration at half of the fitted maximal effect
Procedure, shortened: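 Viability was read by CellTiter-Fluor fluorescence in the same wells, reagent added 23 hr into compound treatment and incubated 1 hr at 37C. The 3T3 Gli1-Luc reporter cells (2,000/well) received conditioned medium after compound and ran 24 hr.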

[4] = qHTS assay to identify small molecule agonists of the sonic hedgehog signaling (Shh) pathway (AID 1259368; calls by dose curve;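 further: NIH/3T3-derived 3T3Gli1-Luc cells carrying a stable Gli1-driven firefly luciferase reporter; series mostly up to about 92 µM; nearly all actives have a fitted effect of over 15% in size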)
Procedure, shortened: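 Luminescence was read after 30 min at room temperature with luciferase reagent. Before that, 3T3Gli1-Luc cells (NIH/3T3 clone, stable Gli1-Luc reporter; 2,000/well) were exposed to compounds for 24 hr at 37C, 5% CO2, compounds being added 4 hr post-plating.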

[5] = qHTS assay to identify small molecule antagonists of the sonic hedgehog signaling (Shh) pathway (AID 1259369; calls by dose curve; further: nearly all actives have a fitted effect of over 45% in size; further: potency means the concentration at half of the fitted maximal effect)
Procedure, shortened: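 Antagonist mode: compound added to 3T3 Gli1-Luc cells followed by conditioned-medium stimulation, 24 h at 37 C, 5% CO2. Inhibition taken as loss of Gli1-driven luciferase luminescence.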

[6] = qHTS assay to identify small molecule agonists of the androgen receptor (AR) signaling pathway in the presence of an antagonist - cell viability counter screen (AID 1259379); further: nearly all actives have a fitted effect of over 25% in size; further: potency means the concentration at half of the fitted maximal effect
Procedure, shortened: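 Cytotoxicity counter-screen run in the same wells as the nilutamide-challenged (3.0 µM final) AR agonist assay in MDA-kb2 cells. Compounds tested at 15 concentrations for 16 h, 37 °C without CO2; CellTiter-Fluor fluorescence read.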

[7] = molecular target: Androgen receptor (Homo sapiens) (UniProt P10275); test: qHTS assay to identify small molecule agonists of the androgen receptor (AR) signaling pathway in the presence of an antagonist (AID 1259381; calls by dose curve; further: nearly all actives have a fitted effect of over 15% in size; further: potency means the concentration at half of the fitted maximal effect)
Sequence of Androgen receptor (Homo sapiens) (P10275 whole entry, looked up): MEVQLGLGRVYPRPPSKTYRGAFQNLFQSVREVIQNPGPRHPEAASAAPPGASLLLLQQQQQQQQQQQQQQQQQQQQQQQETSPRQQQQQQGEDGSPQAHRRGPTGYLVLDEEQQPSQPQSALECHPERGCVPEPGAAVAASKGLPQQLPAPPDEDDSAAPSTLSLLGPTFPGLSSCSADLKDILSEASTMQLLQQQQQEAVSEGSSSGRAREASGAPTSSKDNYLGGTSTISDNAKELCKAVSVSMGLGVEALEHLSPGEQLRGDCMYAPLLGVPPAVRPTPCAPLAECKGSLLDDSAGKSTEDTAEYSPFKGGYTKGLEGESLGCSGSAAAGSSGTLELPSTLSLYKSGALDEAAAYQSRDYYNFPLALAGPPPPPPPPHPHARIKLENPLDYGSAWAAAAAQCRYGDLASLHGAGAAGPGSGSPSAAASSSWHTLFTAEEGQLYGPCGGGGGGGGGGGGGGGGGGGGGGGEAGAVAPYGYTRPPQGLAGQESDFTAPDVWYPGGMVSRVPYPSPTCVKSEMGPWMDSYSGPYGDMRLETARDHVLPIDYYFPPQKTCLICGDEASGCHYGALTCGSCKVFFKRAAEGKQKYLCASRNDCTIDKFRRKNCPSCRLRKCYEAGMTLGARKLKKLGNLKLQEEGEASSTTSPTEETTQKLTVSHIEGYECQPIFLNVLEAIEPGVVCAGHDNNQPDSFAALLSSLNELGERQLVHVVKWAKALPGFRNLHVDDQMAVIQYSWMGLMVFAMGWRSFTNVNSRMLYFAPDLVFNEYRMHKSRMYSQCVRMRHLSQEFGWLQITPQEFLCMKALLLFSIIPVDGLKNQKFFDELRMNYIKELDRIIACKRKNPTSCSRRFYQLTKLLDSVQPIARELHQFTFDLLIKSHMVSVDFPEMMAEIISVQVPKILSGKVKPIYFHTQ
Procedure, shortened: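 Agonist-mode confirmation run against 3.0 uM final nilutamide: compounds titrated at 15 concentrations onto MDA-kb2 MMTV-luciferase reporter cells. Luminescence measured with ONE-Glo following 16 hr incubation, 37C, 0% CO2.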

[8] = qHTS assay to identify small molecule antagonists of the estrogen receptor beta (ER-beta) signaling pathway - cell viability counter screen (AID 1259382); further: nearly all actives have a fitted effect of over 55% in size; further: potency means the concentration at half of the fitted maximal effect
Procedure, shortened: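 Cytotoxicity was measured in the same wells by CellTiter-Glo luminescence after 30 min at room temperature. Cells were ER-beta-bla HEK293T in charcoal-stripped serum, given compound together with 1 nM E2 and incubated 16 h at 37C.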

[9] = qHTS assay to identify small molecule agonists or antagonists of the thyroid stimulating hormone receptor (TSHR) signaling pathway - wild type cell line counter screen (AID 1259384; calls by dose curve)
Procedure, shortened: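 Counter screen in untransfected Hek293: compounds (15-point titration, triplicate) plus phosphodiesterase inhibitor Ro20-1724 added after 18 h plating; 30 min RT. Intracellular cAMP via competitive d2/cryptate immunoassay, 1 h incubation.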

[10] = molecular target: Thyrotropin receptor (Homo sapiens) (UniProt P16473); test: qHTS assay to identify small molecule antagonists of the thyroid stimulating hormone receptor (TSHR) signaling pathway (AID 1259385; calls by dose curve; further: nearly all actives have a fitted effect of over 20% in size; further: potency means the concentration at half of the fitted maximal effect)
Sequence of Thyrotropin receptor (Homo sapiens) (P16473 whole entry, looked up): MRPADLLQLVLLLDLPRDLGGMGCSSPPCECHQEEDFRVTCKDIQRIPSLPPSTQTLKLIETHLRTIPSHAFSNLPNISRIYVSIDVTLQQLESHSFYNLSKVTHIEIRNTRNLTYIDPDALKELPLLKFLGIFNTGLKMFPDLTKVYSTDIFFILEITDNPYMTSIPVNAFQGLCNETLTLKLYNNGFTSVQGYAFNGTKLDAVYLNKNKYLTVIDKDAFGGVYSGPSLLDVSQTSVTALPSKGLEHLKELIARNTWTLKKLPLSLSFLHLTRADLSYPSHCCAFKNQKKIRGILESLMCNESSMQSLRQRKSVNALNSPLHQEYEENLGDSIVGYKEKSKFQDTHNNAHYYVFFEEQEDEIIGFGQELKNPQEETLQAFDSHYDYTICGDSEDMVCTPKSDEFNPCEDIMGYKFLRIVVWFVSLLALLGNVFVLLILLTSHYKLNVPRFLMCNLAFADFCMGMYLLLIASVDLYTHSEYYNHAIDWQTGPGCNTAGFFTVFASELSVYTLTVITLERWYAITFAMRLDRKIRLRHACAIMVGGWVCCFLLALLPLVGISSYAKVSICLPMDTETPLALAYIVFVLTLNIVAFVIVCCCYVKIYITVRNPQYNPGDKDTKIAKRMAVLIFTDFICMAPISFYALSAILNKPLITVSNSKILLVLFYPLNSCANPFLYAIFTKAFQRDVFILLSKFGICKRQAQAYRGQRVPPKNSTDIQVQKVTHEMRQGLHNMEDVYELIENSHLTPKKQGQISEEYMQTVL
Procedure, shortened: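 Antagonist mode: compound-treated TSHR-expressing HEK293 cells were stimulated with 1.5 ng/mL TSH (final) in presence of Ro20-1724 for 30 min at RT. HTRF cAMP detection after 1 h; each compound tested at 15 concentrations, triplicate.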

[11] = molecular target: Androgen receptor (Homo sapiens) (UniProt P10275); test: qHTS assay to identify small molecule antagonists of the androgen receptor (AR) signaling pathway using the MDA cell line in the presence of 0.5 nM R1881 (AID 1259243); further: potency means the concentration at half of the fitted maximal effect; nearly all actives have a fitted effect of over 50% in size
Procedure, shortened: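 Luminescent reporter readout (ONE-Glo, 30 min, room temperature) after 16 hr co-treatment of MDA-kb2 cells with test compounds and 0.5 nM R1881 final, at 37C without CO2. The MMTV-driven luciferase responds to both AR and GR.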

[12] = molecular target: Estrogen receptor (Homo sapiens) (UniProt P03372); test: qHTS assay to identify small molecule antagonists of the estrogen receptor alpha (ER-alpha) signaling pathway using the BG1 cell line in the presence of 0.1 nM 17-beta-estradiol (AID 1259244); further: nearly all actives have a fitted effect of over 50% in size; further: potency means the concentration at half of the fitted maximal effect
Sequence of Estrogen receptor (Homo sapiens) (P03372 whole entry, looked up): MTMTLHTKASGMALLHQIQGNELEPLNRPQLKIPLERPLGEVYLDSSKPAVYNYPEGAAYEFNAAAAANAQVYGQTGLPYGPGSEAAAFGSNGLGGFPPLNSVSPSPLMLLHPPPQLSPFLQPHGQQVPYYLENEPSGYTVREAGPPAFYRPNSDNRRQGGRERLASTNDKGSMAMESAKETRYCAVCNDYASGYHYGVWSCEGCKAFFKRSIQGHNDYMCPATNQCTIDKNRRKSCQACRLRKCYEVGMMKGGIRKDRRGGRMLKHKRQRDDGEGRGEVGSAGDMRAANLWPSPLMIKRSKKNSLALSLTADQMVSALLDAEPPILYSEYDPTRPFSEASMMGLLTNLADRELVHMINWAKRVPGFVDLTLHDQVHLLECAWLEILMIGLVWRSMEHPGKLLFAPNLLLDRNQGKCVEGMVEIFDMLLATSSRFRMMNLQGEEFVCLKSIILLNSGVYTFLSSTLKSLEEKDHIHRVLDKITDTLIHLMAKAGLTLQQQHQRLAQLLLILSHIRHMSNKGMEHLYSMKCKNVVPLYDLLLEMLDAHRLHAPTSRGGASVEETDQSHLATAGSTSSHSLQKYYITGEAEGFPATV
Procedure, shortened: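 Luciferase luminescence (ONE-Glo, 30 min at room temperature) was read after 22 hr at 37C exposure to compounds plus 17beta-estradiol at 0.1 nM final. Cells were VM7Luc4E2 with endogenous ER-alpha and an ERE-driven luciferase, pre-cultured 5 days in hormone-depleted medium.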

[13] = qHTS assay to identify small molecule phospholipidosis (PLD) inducers (AID 1259344; active means well fitted curve in the direction sought with a large enough effect; an effect the other way counts as inactive or inconclusive)
Procedure, shortened: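 Phospholipid accumulation was scored by imaging: fixed, Hoechst-counterstained HepG2 cells stained with LipidTOX Red after 24 h compound exposure at 37 C. Read-outs were pit count and pit intensity per well or per cell, with amiodarone and DMSO controls.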

[14] = qHTS assay to identify small molecule agonists of the estrogen receptor beta (ER-beta) signaling pathway - cell viability counter screen (AID 1259380); further: nearly all actives have a fitted effect of over 30% in size; further: potency means the concentration at half of the fitted maximal effect
Procedure, shortened: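 Cell viability counter screen: CellTiter-Glo luminescence (30 min, room temperature) measured in the same wells as the beta-lactamase readout, after 16 hr compound exposure at 37C of ER-beta-bla HEK293T cells in 2% charcoal-stripped FBS medium.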

[15] = molecular target: Estrogen receptor (Homo sapiens) (UniProt P03372); test: qHTS assay to identify small molecule agonists of the estrogen receptor alpha (ER-alpha) signaling pathway in the presence of an antagonist (AID 1259383; calls by dose curve; further: nearly all actives have a fitted effect of over 15% in size; further: potency means the concentration at half of the fitted maximal effect; on activation: top concentration of the series differs between compounds)
Procedure, shortened: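 Agonist-mode confirmation run in the presence of 10.0nM (final) ICI-182,780 antagonist. The reporter was ERE-driven luciferase in VM7Luc4E2 cells, grown in charcoal-stripped serum. Cells were exposed to 15-concentration compound series for 22hr, then ONE-Glo luminescence was read.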

[16] = qHTS assay to identify small molecule HDAC inhibitors - cell viability counter screen (AID 1259365); further: series mostly up to about 92 µM; nearly all actives have a fitted effect of over 50% in size
Procedure, shortened: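 After overnight seeding at 1,500 cells per well, wild-type HCT-116 cultures took up compounds in DMSO for 2hr at 37 C. Viable cell content came from luminescence with CellTiter-Glo.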

[17] = molecular target: Estrogen receptor beta (Homo sapiens) (UniProt Q92731); test: qHTS assay to identify small molecule agonists of the estrogen receptor beta (ER-beta) signaling pathway (AID 1259377; active means well fitted activation curve with a large enough effect in the signal ratio in the repeat runs, not every such curve was filed as active; the % refers to the signal ratio)
Sequence of Estrogen receptor beta (Homo sapiens) (Q92731 whole entry, looked up): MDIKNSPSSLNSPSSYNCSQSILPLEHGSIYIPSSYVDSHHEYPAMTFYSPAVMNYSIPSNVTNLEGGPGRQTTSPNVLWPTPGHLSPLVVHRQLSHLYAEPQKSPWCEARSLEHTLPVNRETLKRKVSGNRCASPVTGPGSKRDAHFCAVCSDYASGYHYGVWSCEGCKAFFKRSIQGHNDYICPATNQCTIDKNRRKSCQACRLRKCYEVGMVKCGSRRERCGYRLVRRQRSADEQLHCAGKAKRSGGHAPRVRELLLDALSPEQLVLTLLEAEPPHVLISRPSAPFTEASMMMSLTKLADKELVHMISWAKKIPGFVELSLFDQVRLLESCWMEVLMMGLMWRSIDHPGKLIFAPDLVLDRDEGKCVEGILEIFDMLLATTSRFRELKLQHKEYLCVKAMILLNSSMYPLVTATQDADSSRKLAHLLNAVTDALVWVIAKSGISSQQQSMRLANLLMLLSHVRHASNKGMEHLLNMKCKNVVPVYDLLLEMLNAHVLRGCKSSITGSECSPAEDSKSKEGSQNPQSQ
Procedure, shortened: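 Read-out: beta-lactamase FRET fluorescence. Cell line: ER-beta-UAS-bla HEK293T in 2% charcoal-stripped FBS. Exposure: 16 hr at 37C. Substrate step: 2 h at room temperature.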

[18] = molecular target: Estrogen receptor beta (Homo sapiens) (UniProt Q92731); test: qHTS assay to identify small molecule antagonists of the estrogen receptor beta (ER-beta) signaling pathway (AID 1259378; active means well fitted inhibition curve with a large enough effect in the signal ratio in the repeat runs, not every such curve was filed as active; the % refers to the signal ratio)
Procedure, shortened: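 Antagonist mode: compounds added to beta-lactamase reporter HEK293T ER-beta-UAS cells stimulated with E2 (1nM final), 16 hr at 37C. LiveBLAzer B/G FRET substrate, 2 hours room temperature, fluorescence read-out.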

With `CC/C(=C(\c1ccc(O)cc1)c1ccc(OCCN(C)C)cc1)c1ccccc1` the Potency [1] was “inactive”, the Potency [2] was 21.7 µM (active) and the Potency [3] was 30.7 µM (active). The Potency [4] was “inactive”, the Potency [5] was 9.71 µM (active) and the Potency [6] was 61.3 µM (active). The Potency [7] was “inactive”, the Potency [8] was 27.4 µM (active) and the outcome [9] was “inactive”. For the same compound, the Potency [10] was 77.1 µM (active).
With `CC(C)(C)CC(C)(C)c1ccc(O)c(Cc2ccc(Cl)cc2Cl)c1` the Potency [11] was 29.8 µM (active), the Potency [12] was 33.5 µM (active) and the Potency [13] was “inactive”. The Potency [1] was “inactive”, the Potency [4] was “inactive” and the Potency [14] was 11.9 µM (active). The Potency [7] was “inactive”, the Potency [8] was 29.8 µM (active) and the Potency [15] was “inactive”. For the same compound, the outcome [9] was “inactive” and the Potency [10] was “inactive”.
With `OCCN(CCO)c1nc(N2CCCCC2)c2nc(N(CCO)CCO)nc(N3CCCCC3)c2n1` the Potency [13] was “inactive”, the Potency [1] was “inactive” and the Potency [16] was “inactive”. For the same compound, the Potency [4] was “inactive”, the Potency [5] was 2.11 µM (active) and the Potency [7] was “inactive”. For the same compound, the Potency [15] was “inactive”.
With `CCN(C(=O)N(CC)c1ccccc1)c1ccccc1` the Potency [1] was “inactive”, the Potency [16] was “inactive” and the Potency [2] was “inactive”. For the same compound, the Potency [3] was “inactive”, the Potency [4] was “inactive” and the Potency [6] was “inactive”. The Potency [14] was “inactive” and the Potency [10] was “inactive”.
In the case of `CS(=O)(=O)CCNCc1ccc(-c2ccc3ncnc(Nc4ccc(OCc5cccc(F)c5)c(Cl)c4)c3c2)o1`, the Potency [12] is reported as 29.8 µM (active), the Potency [13] is reported as “inactive” and the Potency [1] is reported as “inactive”. For the same compound, the Potency [16] was “inactive”, the Potency [2] was “inactive” and the Potency [3] was “inactive”. The Potency [4] was “inactive”, the Potency [6] was 15 µM (active) and the Potency [14] was 13.3 µM (active). The Potency [7] was “inactive”, the Potency [8] was 13.3 µM (active) and the Potency [15] was “inactive”. For the same compound, the outcome [9] was “inactive” and the Potency [10] was “inactive”.
With `N=C1N=C(N)c2cc3ccccc3cc21` the Potency [13] was “inactive”, the Potency [1] was “inactive” and the Potency [16] was “inactive”. The Potency [2] was 27.3 µM (active), the Potency [3] was 24.3 µM (active) and the Potency [4] was “inactive”. For the same compound, the Potency [5] was 0.969 µM (active), the Potency [14] was 21.7 µM (active) and the Potency [8] was 38.6 µM (active). The Potency [15] was “inactive”.
For `Nc1ccc2c3c(cccc13)-c1ccccc1-2`, the Potency [12] was “inactive”, the Potency [1] was “inactive” and the Potency [16] was “inactive”. For the same compound, the Potency [4] was “inactive”, the Potency [5] was “inactive” and the Potency [14] was 49.1 µM (active). The Potency [7] was 49.1 µM (active), the Potency [8] was 49.1 µM (active) and the outcome [9] was “inactive”. The Potency [10] was “inactive”.
In the case of `CCCCCCCC[N+](CCCCCCCC)(CCCCCCCC)CCCCCCCC`, the Potency [12] is reported as 2.16 µM (active), the Potency [1] is reported as “inactive” and the Potency [2] is reported as 17.2 µM (active). For the same compound, the Potency [3] was 27.3 µM (active), the Potency [4] was “inactive” and the Potency [5] was 0.768 µM (active). The Potency [6] was 17.2 µM (active), the Potency [14] was 30.6 µM (active) and the Potency [8] was 21.6 µM (active). For the same compound, the Potency [15] was “inactive”, the outcome [9] was “inactive” and the Potency [10] was 61 µM (active).
In the case of `CCOc1nc2cccc(C(=O)OC(C)OC(=O)OC3CCCCC3)c2n1Cc1ccc(-c2ccccc2-c2nn[nH]n2)cc1` (configuration not stated), the Potency [1] is reported as “inactive”, the Potency [4] is reported as “inactive” and the Potency [5] is reported as 21.7 µM (active). For the same compound, the Potency [17] was “inactive”, the Potency [8] was 19.3 µM (active) and the Potency [15] was “inactive”. For the same compound, the outcome [9] was “inactive” and the Potency [10] was “inactive”.
In the case of `CCc1cc(Cc2cc(CC)cc(C(C)(C)C)c2O)c(O)c(C(C)(C)C)c1`, the Potency [1] is reported as “inactive”, the Potency [2] is reported as 61.1 µM (active) and the Potency [3] is reported as 61.1 µM (active). The Potency [4] was “inactive”, the Potency [5] was 27.3 µM (active) and the Potency [6] was 54.5 µM (active). The Potency [8] was 24.3 µM (active) and the Potency [10] was “inactive”.
In the case of `CCCCCCCCCCCCc1ccc(O)cc1`, the Potency [12] is reported as 61.1 µM (active), the Potency [1] is reported as “inactive” and the Potency [16] is reported as “inactive”. The Potency [4] was “inactive”, the Potency [5] was “inactive” and the Potency [14] was 43.3 µM (active). For the same compound, the Potency [8] was 48.6 µM (active), the Potency [15] was 10.9 µM (active) and the outcome [9] was “inactive”. For the same compound, the Potency [10] was “inactive”.
For `Cc1cc(=O)oc2cc(N(C)C)ccc12`, the Potency [1] was “inactive”, the Potency [4] was “inactive” and the Potency [5] was “inactive”. The outcome [9] was “inactive” and the Potency [10] was “inactive”.
For `NNc1nc(-c2ccc(N)cc2)cs1`, the Potency [12] was “inactive”, the Potency [1] was “inactive” and the Potency [16] was “inactive”. The Potency [2] was “inactive”, the Potency [4] was “inactive” and the Potency [17] was “inactive”. The Potency [18] was “inactive”, the Potency [14] was 15.4 µM (active) and the Potency [15] was “inactive”. The outcome [9] was “inactive”.
With `Cc1cccc(CN2CCN(C(c3ccccc3)c3ccc(Cl)cc3)CC2)c1` (configuration not stated) the Potency [12] was “inactive”, the Potency [13] was “inactive” and the Potency [1] was “inactive”. The Potency [16] was “inactive”, the Potency [2] was “inactive” and the Potency [3] was “inactive”. For the same compound, the Potency [4] was “inactive”, the Potency [5] was “inactive” and the Potency [17] was “inactive”. The Potency [6] was “inactive”, the Potency [14] was “inactive” and the Potency [8] was “inactive”. For the same compound, the Potency [15] was “inactive” and the outcome [9] was “inactive”.
